Several values for one entry are separate records, joined by “and”; a condition that tells them apart may be missing. Equal values may be shown once. The panel holds about 83,000 compounds, 20% with a hit somewhere; the sample as a whole holds those more often.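 Growth was measured after 48 h exposure to one concentration of compound in 96-well plates. Values under 10 count as active.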 Activity calls are given as the source filed them.
System: UACC-62 melanoma
Assay: NCI-60 one-dose screen, 48 h (100 = growth as untreated, 0 = no growth, -100 = all killed)
Settings: 10 µM unless noted

Row | Structure (SMILES) | growth
1 | COc1c(OC)c(OC)c2c(c1OC)c(=O)c1ccccc1n2C | 38.1% [100 µM] (inactive) and -44.4% [100 µM] (active)
2 | N/N=C(\C(=O)Nc1ccc([N+](=O)[O-])cc1)C(C1=Nc2cc([N+](=O)[O-])ccc2NC1)[N+](=O)[O-] (configuration not stated) | 42.3% [100 µM] (inactive) and 14.7% [100 µM] (inactive)
3 | O=C1c2ccccc2-c2c1c1ccccc1c(=O)n2-c1cccnc1 | 35.8% [100 µM] (inactive) and 0.376% [100 µM] (active)
4 | C[C@]12CC[C@@H]3c4ccc(OS(N)(=O)=O)cc4CC[C@H]3[C@@H]1CCC2=O | 9.29% [100 µM] (active) and 48.3% [100 µM] (inactive)
5 | CCC(c1ccc(N(C)C)cc1)C1NC(=S)NC1=O (configuration not stated) | 20.7% [100 µM] (inactive) and 17.1% [100 µM] (inactive)
6 | Cn1c2c(c3ccccc3c1=O)C(=O)c1ccccc1-2 | 27.3% [100 µM] (inactive) and -100% [100 µM] (active)
7 | CCOC(=O)COc1cc(-c2ccccc2)nc2cc(F)ccc12 | 67.3% [100 µM] (inactive) and 60.3% [100 µM] (inactive)
8 | Cc1ccc2c(/C=C/c3ccc(N(C)C)cc3)ccc(C(C)C)cc1-2 | 68.4% [100 µM] (inactive) and 58.1% [100 µM] (inactive)
9 | COc1ccc(-c2coc3c4c(ccc3c2=O)OCO4)cc1OC | 43.3% [100 µM] (inactive) and 6.94% [100 µM] (active)
10 | COc1ccc2cc(CN3CCC(C4CCNCC4)CC3)ccc2c1 | -93.1% [100 µM] (active) and -100% [100 µM] (active)
11 | CC(=O)c1ccc(NC(=O)/C(CC(=O)/C=C/c2ccccc2)=N/NC(N)=S)cc1 | 91.1% [100 µM] (inactive) and 43.7% [100 µM] (inactive)
12 | COc1ccc2nc(N/N=C/c3ccc(C)s3)cc(C)c2c1 | -97.7% [100 µM] (active) and -100% [100 µM] (active)
13 | CC(C)/C(Cl)=N/OC(=O)Nc1cccc(C(F)(F)F)c1 | -93.1% [100 µM] (active) and -100% [100 µM] (active)
14 | COc1ccccc1-c1n[nH]c(-c2ccccc2O)n1 | 62.2% [100 µM] (inactive) and 50.3% [100 µM] (inactive)
15 | CCC(C)C1(O)OC2CC3(C)OC(=CC3=O)/C(C)=C\C3OC(=O)C1(C)C32 (configuration not stated) | -34.4% [100 µM] (active) and -100% [100 µM] (active)
16 | N#CC1(C#N)C2CCCCC23OC(=N)C1(C#N)C(c1ccco1)O3 (configuration not stated) | -50.9% [100 µM] (active)
17 | COC(=O)C1=CO[C@@H](OC2OC(CO)C(O)C(O)C2O)[C@H]2[C@@H](C)[C@@H](O)[C@@H](O)[C@@H]12 (some centres not stated) | 89.9% [100 µM] (inactive) and 99.1% [100 µM] (inactive)
18 | CC/C(Cl)=N\OC(=O)Nc1ccc(OC)cc1 | -92.2% [100 µM] (active) and -94.2% [100 µM] (active)
19 | CC(C)=CCc1cc(C2COc3cc4c(c(O)c3C2=O)C=CC(C)(C)O4)c(O)cc1O (configuration not stated) | -86.8% [100 µM] (active) and -97.1% [100 µM] (active)
20 | COC(=O)C(C(=O)C(=O)NC1Nc2ccc(C)cc2S1)c1nc2ccc(Cl)cc2[nH]c1=O (configuration not stated) | 77.4% [100 µM] (inactive) and 58.3% [100 µM] (inactive)
21 | CCCCCCCCCC(O)CC(=O)c1c(O)cccc1O (configuration not stated) | -96.8% [100 µM] (active) and -100% [100 µM] (active)
22 | CC(C)O/N=C/c1cc(NC(=S)OC(C)C)ccc1Cl | 13.4% [100 µM] (inactive) and 21.6% [100 µM] (inactive)
23 | COc1ccc(N=C(C)C(C)=Nc2ccc(OC)cc2)cc1 | 9.18% [100 µM] (active) and 4.99% [100 µM] (active)
24 | N#Cc1nc(-c2cccc(-c3nc(C#N)c(N)o3)n2)oc1N | 89.4% [100 µM] (inactive) and 63.8% [100 µM] (inactive)
25 | CC1CC(C(=O)OC2OC(COC3OC(CO)C(OC4OC(C)C(O)C(O)C4O)C(O)C3O)C(O)C(O)C2O)C2CCC3(C)C(=CCC4(C)C3CCC3C(C)(CO)C(O)C(O)CC34C)C2C1C (configuration not stated) | -93.3% [100 µM] (active) and -100% [100 µM] (active)
26 | NC(=S)Nc1[nH]c(=S)nc2c1SC1=N/C(=C\c3ccco3)C(=O)N12 | 25.1% [100 µM] (inactive) and 18.6% [100 µM] (inactive)
27 | C[C@@H]1C[C@](O)([C@@H](C)Cl)C(=O)O[C@@H]2CCN3CC=C(COC(=O)[C@]1(C)O)[C@H]23 | 77.3% [100 µM] (inactive) and 83.1% [100 µM] (inactive)
